In PubChem BioAssay AID720597 (Broad Institute, 2013):
Results with a measured potency or affinity are listed apart. Activity calls are given as the source filed them.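 How the source made its calls: active means fitted half-maximal dose no more than twice the top valid tested dose, for compounds that lower signal; inconclusive means fit invalid, or curve flat with activity between -70 and -30; inactive means potency past limit, curve flat within ±30, or signal increasing.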

biological target: NAD-dependent protein deacylase sirtuin-5, mitochondrial (Homo sapiens) (UniProt Q9NXA8); test: SIRT5 deacylase inhibitors, dose response, biochemical, fluorescence imaging, cherry-pick, set 6 (AID 720597); details: Purified SirT5, succinyl-peptide-AMC/trypsin fluorescence; series mostly up to 15 µM;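 further: lower AMC signal can also come from blocking the trypsin step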
Sequence (Q9NXA8 whole entry, looked up): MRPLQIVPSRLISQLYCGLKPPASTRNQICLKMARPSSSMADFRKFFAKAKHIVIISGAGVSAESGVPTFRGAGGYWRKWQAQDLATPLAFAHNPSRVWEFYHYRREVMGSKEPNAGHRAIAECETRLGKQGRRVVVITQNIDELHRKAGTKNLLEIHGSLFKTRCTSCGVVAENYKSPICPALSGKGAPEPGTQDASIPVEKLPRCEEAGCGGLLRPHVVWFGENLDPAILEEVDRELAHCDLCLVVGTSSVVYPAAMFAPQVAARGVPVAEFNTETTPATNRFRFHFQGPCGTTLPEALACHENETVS

outcome, inactive:
CCCC#Cc1ccc2c(c1)O[C@H](CN(C)C(=O)Nc1ccccc1F)[C@@H](C)CN([C@H](C)CO)S2(=O)=O
O=C(Nc1cc(F)ccc1F)N1CC(=O)N2[C@@H](CO)[C@@H](c3ccc(C#CC4CCCCC4)cc3)[C@@H]2C1
COc1cccc(NC(=O)N2CC(=O)N3[C@H](C2)[C@H](c2ccc(C#CCC4CCCC4)cc2)[C@@H]3CO)c1
O=C(NCC[C@H]1CC[C@@H](NC(=O)Nc2cc(F)ccc2F)[C@H](CO)O1)Nc1ccc(F)cc1
C[C@H]1CN([C@@H](C)CO)S(=O)(=O)c2ccc(/C=C/c3ccccc3)cc2O[C@H]1CN(C)C(=O)c1ccc2c(c1)OCO2
COc1ccc(S(=O)(=O)Nc2ccc3c(c2)C(=O)N([C@H](C)CO)C[C@@H](C)[C@H](CN(C)S(=O)(=O)c2ccc(Cl)cc2)OCCCC[C@H](C)O3)cc1
O=C(NCC[C@@H]1CC[C@@H](NS(=O)(=O)c2ccc(Cl)cc2)[C@H](CO)O1)c1ccccc1F
C[C@H]1CN([C@@H](C)CO)C(=O)c2cc(NC(=O)Cn3cnnn3)ccc2O[C@@H]1CN(C)S(=O)(=O)c1ccc(F)cc1
C[C@@H]1CCCCO[C@@H](CN(C)C(=O)C2CCCCC2)[C@H](C)CN([C@@H](C)CO)C(=O)c2cc(NC(=O)Nc3ccc(F)cc3)ccc2O1
COc1ccc(S(=O)(=O)N(C)C[C@H]2OCCCC[C@H](C)Oc3ccc(NS(=O)(=O)c4ccc(C)cc4)cc3C(=O)N([C@H](C)CO)C[C@H]2C)cc1
COc1cccc(C(=O)Nc2ccc3c(c2)C(=O)N(C)C[C@H](OC)[C@@H](C)CN(CCc2ccccc2)[C@@H](C)CO3)c1
C[C@H]1CN([C@@H](C)CO)S(=O)(=O)c2ccc(C3=CCCCC3)cc2O[C@@H]1CN(C)S(=O)(=O)c1ccc(F)cc1
CO[C@@H]1CC[C@@H]2CCN(C)C(=O)[C@@H](C)[C@H](OC)CN(C)C(=O)c3cc(C#N)ccc3OC[C@@H]1O2
CC(=O)NC[C@@H]1[C@@H](c2ccc(-c3ccccc3F)cc2)[C@@H](CO)N1CCC(F)(F)F
COc1ccc(S(=O)(=O)Nc2ccc3c(c2)C(=O)N([C@H](C)CO)C[C@@H](C)[C@@H](CN(C)Cc2ccc(C(F)(F)F)cc2)OCCCC[C@@H](C)O3)cc1
COCC(=O)Nc1ccc2c(c1)OC[C@H](C)N(CC1CC1)C[C@@H](C)[C@@H](OC)CN(C)C2=O
O=C(Nc1cc(F)ccc1F)N1C[C@@H]2[C@H](c3ccccc31)[C@H](CO)N2Cc1ccncc1
COc1ccc(NC(=O)N(C)C[C@@H]2Oc3ccc(NS(=O)(=O)c4ccc(F)cc4)cc3C(=O)N([C@@H](C)CO)C[C@@H]2C)cc1
C[C@H]1CN([C@@H](C)CO)C(=O)CCCn2nncc2CO[C@@H]1CN(C)C(=O)CCCN(C)C
C[C@H]1CN([C@@H](C)CO)C(=O)c2cc(NS(=O)(=O)c3ccccc3)ccc2O[C@@H]1CN(C)Cc1ccc(C(=O)Nc2ccccc2N)cc1
O=S(=O)(c1ccc(F)cc1)N1CCCCN2[C@H](CO)[C@H](c3ccc(-c4ccccc4F)cc3)[C@@H]2C1
C/C=C/c1ccc([C@@H]2[C@H](CO)N(CC3CC3)C23CN(S(=O)(=O)CC)C3)cc1
COCC#Cc1cnc2c(c1)C(=O)N([C@@H](C)CO)C[C@@H](C)[C@@H](CN(C)C(=O)c1ccc(F)cc1)O2
Cc1cccc(-c2ccc([C@@H]3[C@@H](CO)N4CCCCN(S(=O)(=O)c5ccccc5F)C[C@H]34)cc2)c1
C[C@H]1CN([C@@H](C)CO)C(=O)c2c(c3ccccc3n2C)-c2ccccc2CO[C@@H]1CN(C)Cc1cccc2c1OCCCO2
C[C@@H]1CN([C@H](C)CO)C(=O)c2cc(NC(=O)NC3CCCCC3)ccc2O[C@@H](C)CCCCO[C@@H]1CN(C)Cc1ccc(Cl)c(Cl)c1
C[C@@H]1CN([C@@H](C)CO)C(=O)c2cccc(NC(=O)c3nc4ccccc4s3)c2O[C@H]1CN(C)Cc1ccc(C(F)(F)F)cc1
C[C@H](CO)N1C[C@H](C)[C@H](CN(C)C(=O)NC2CCCCC2)Oc2cc(/C=C/c3ccccc3)ccc2S1(=O)=O
C[C@@H]1CN([C@@H](C)CO)C(=O)c2cc(NC(=O)Cc3ccccc3)ccc2O[C@@H]1CN(C)Cc1ccc(Oc2ccccc2)cc1
